In the supplement of paper PMC6522484:
± gives the standard deviation of the averaged measurements.

Experiments:
DLD1 [1] = test: cell viability (CellTiter-Glo) relative to plate median (fraction of plate median); higher = more viable cells; settings: 5 µM; treatment time 24 h; reporter: 7TFP
Method in brief: (§1)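 On parallel plates, a Tecan F500 reader recorded either firefly luciferase or CellTiterGlo luminescence. The plates held colorectal cancer cells stably transduced with lentiviral TCF/Wnt firefly luciferase reporters (7TFP or TCF4/Wnt), seeded in 384-well format and treated 24 h later with library compounds at a final 5 µM for 24 h. Per-well signals were normalised to the plate median (webcellHTS2, additive, no log transformation), and two independent replicates were averaged.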

HCT116 = test: as above; settings: 5 µM; treatment time 24 h; reporter: TCF4/Wnt
Method in brief: as §1

SW480 [2] = test: as above; settings: 5 µM; treatment time 24 h; reporter: 7TFP
Method in brief: as §1

DLD1 [3] = test: TCF/Wnt firefly luciferase reporter signal relative to plate median (fraction of plate median); higher = higher Wnt reporter signal; settings: 5 µM; treatment time 24 h; reporter: 7TFP
Method in brief: as §1

SW480 [4] = test: as above; settings: 5 µM; treatment time 24 h; reporter: 7TFP
Method in brief: as §1

SMILES	cell viability (DLD1 [1])	cell viability (HCT116)	cell viability (SW480 [2])	TCF/Wnt firefly luciferase reporter signal (DLD1 [3])	TCF/Wnt firefly luciferase reporter signal (SW480 [4])
COc1cc2c(cc1OC)[C@@H]1C(=O)c3ccc4c(c3O[C@@H]1CO2)CC(C(C)C)O4 (stereo not given in full)	0.963 ± 0.11	0.685 ± 0.14	0.9715 ± 0.0092	0.84 ± 0.0042	0.842
CCC1(C2=NCCN2)Cc2ccccc2O1 (stereo not given)	0.9965 ± 0.005	1.04 ± 0.021	1.02 ± 0.09	1.015 ± 0.0071	1.04 ± 0.035
COc1cc2c(c(OC)c1OC)-c1ccc(OC)c(=O)cc1[C@@H](NC(C)=O)CC2	1.1 ± 0.057	0.636 ± 0.016	1.22 ± 0.099	0.77 ± 0.22	0.802 ± 0.13
CC(C)c1ccc2c(c1O)CC[C@H]1C3=C(CC[C@]21C)C(=O)OC3	1.1 ± 0.042	1.1 ± 0.099	1.09	1.04 ± 0.19	1.06
C[C@@H](CO)NC(=O)[C@@H]1C=C2c3cccc4[nH]cc(c34)C[C@H]2N(C)C1	0.983 ± 0.067	1.01 ± 0.061	0.939 ± 0.052	1.09 ± 0.099	0.98 ± 0.026
COc1ccc(C[C@H]2NC[C@H](O)[C@H]2OC(C)=O)cc1	0.831 ± 0.052	0.513 ± 0.065	1.06 ± 0.042	0.248 ± 0.011	0.357 ± 0.036
CC(=O)O[C@H]1CC[C@@]2(C)C(=CC[C@@H]3[C@@H]2CC[C@]2(C)C(=O)CC[C@@H]32)C1	1.02 ± 0.075	1.03 ± 0.083	0.983 ± 0.025	0.944 ± 0.028	1.08 ± 0.092
CN(C)C(=O)Oc1cccc([N+](C)(C)C)c1	1.06 ± 0.089	0.979 ± 0.017	1.01 ± 0.017	1.03 ± 0.15	1.09 ± 0.021
CCCCCCCCCc1ccc(O)cc1	1.03 ± 0.028	0.999 ± 0.016	0.946 ± 0.0071	1.19 ± 0.092	1.17 ± 0.05
CCCC(C)(COC(N)=O)COC(=O)NC(C)C (stereo not given)	1.06 ± 0.014	0.994 ± 0.14	0.97 ± 0.0042	0.887 ± 0.088	0.992 ± 0.082
C[C@H]1C(=O)O[C@@H]2CCN3CC=C(COC(=O)[C@](C)(O)[C@]1(C)O)[C@H]23	1 ± 0.023	1.04 ± 0.09	1.015 ± 0.0071	0.919 ± 0.035	0.998 ± 0.06
COc1cc2c(cc1O)CCN[C@@H]2C	0.997 ± 0.0014	1.06 ± 0.099	1.015 ± 0.0071	0.89 ± 0.16	0.966 ± 0.049
O=[N+]([O-])c1cc([As](=O)(O)O)ccc1O	1.07 ± 0.14	1.07 ± 0.14	1.075 ± 0.0071	1.01 ± 0.19	0.959 ± 0.1
